# Sampled rows, rich in hits. Any-hit rate of the full collection: about 2.6%.
# KLF5 inhibitor = inhibitors of KLF5 expression; AID 1700; inhibition, % at 5 µM; DLD-1 KLF5 promoter-luciferase reporter, luminescence; 290,000 compounds, 0.23% hits;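 active = inhibition above a per-plate limit of that plate's mean compound inhibition plus 3 SD, cut at about 60% in these data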;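 note: 0% = DMSO wells and 100% = LY294002 at 200 µM; higher means less KLF5 promoter-driven luciferase light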
# FID counter = counter-screen for HCV NS3 helicase inhibitors: DNA intercalator displacement. DNA fluorescent intercalator displacement, fluorescence. inhibition, % at 7.9 µM. 290,000 compounds, 0.17% hits. AID 1845; in the data active = inhibition above about 37%;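 note: 0% = vehicle and 100% = reference compound; higher means more ethidium bromide displaced from hairpin DNA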
# BaF3 tox = parental Ba/F3 viability inhibition as JAK2V617F counter-screen; CellTiter-Glo ATP luminescence; inhibition, % at 5.6 µM; 220,000 compounds, 1.1% hits; AID 1486;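 active = inhibition above a per-campaign cutoff, the mean inhibition of all tested compounds plus 3 SD, cut at about 27% in these data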;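 note: 0% = DMSO wells and 100% = JAK Inhibitor I control wells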
# Ba/F3 V617F tox = reduce viability of Ba/F3 cells dependent on JAK2V617F; Ba/F3 EpoR-JAK2V617F viability, ATP luminescence; inhibition, % at 5.6 µM; 220,000 compounds, 1.1% hits; AID 1446;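 active = inhibition above the campaign mean plus 3 SD over all tested compounds, cut at about 24% in these data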;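 note: cytokine-independent growth of Ba/F3 cells driven by EpoR plus mutant JAK2; 0% = DMSO-treated cells and 100% = JAK inhibitor I control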
# IEC-6 cytotox = counter-screen for KLF5 inhibitors: cytotoxicity in IEC-6 cells; IEC-6 cytotoxicity, luminescence viability; inhibition, % at 5 µM; 290,000 compounds, 0.78% hits;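 note: 0% = plate median of test compound wells and 100% = cytotoxic reference compound wells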
# GPR7 antag = antagonists of human GPR7 (neuropeptides B/W receptor 1). P48145. GPR7-expressing cells, fluorescence antagonist assay. inhibition, % at 4.4 µM. 290,000 compounds, 1.1% hits. AID 1861; in the data active = inhibition above about 16%, passing the limit was not always enough;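 note: cells stimulated with the agonist NPW; 0% = agonist with vehicle and 100% = vehicle without agonist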
# Target sequence (P48145 whole entry, looked up): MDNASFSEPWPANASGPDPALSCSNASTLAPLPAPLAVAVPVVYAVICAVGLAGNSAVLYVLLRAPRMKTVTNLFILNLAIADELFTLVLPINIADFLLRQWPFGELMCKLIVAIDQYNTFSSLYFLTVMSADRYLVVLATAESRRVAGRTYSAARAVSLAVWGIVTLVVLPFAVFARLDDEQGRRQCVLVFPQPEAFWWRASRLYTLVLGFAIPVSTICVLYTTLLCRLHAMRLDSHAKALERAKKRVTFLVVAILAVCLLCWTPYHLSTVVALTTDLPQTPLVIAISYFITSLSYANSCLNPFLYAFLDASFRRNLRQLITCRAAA
# GPR7 antag conf = confirmation of human GPR7 antagonists | AID 1952 | inhibition, % at 4.4 µM | shares compounds with GPR7 antag | GPR7-expressing cells, calcium fluorescence antagonist mode | 2,400 compounds, 52% hits; in the data active = inhibition above about 24%;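 note: stimulated with the GPR7 agonist NPW; 0% = agonist plus vehicle and 100% = vehicle alone without agonist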
# MCHR1 antag = antagonizes human MCHR1, a GPR7 antagonist counter-screen; shares compounds with GPR7 antag; MCHR1-expressing cells, fluorescence antagonist assay; inhibition, % at 4.4 µM; 2,400 compounds, 62% hits; AID 2148;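 note: 0% = vehicle with agonist and 100% = vehicle without agonist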
# An asterisk follows results filed as active; / = no result given. Cut-off read from the data, not from the text of the source, unless noted: active = inhibition above about 22%; inactive = the rest.
SMILES,KLF5 inhibitor,FID counter,BaF3 tox,Ba/F3 V617F tox,IEC-6 cytotox,GPR7 antag,GPR7 antag conf,MCHR1 antag
Cc1ccc(C(=O)N/C(=C\c2ccc(-c3cccc([N+](=O)[O-])c3)o2)C(=O)NCCCN(C)C)cc1,-22.0,31.4,/,/,-7.0,-13.8,/,/
CC1CCCC(NC(=O)CSc2ccc(F)cc2)C1C (configuration not stated),-21.8,-13.5,6.2,-2.2,3.8,3.4,/,/
Cc1cc(NC(=O)c2ccccc2-c2ccccc2C(=O)O)no1,-2.7,3.8,0.9,1.3,-0.6,-11.1,/,/
CC(O)c1cccc(NC(=O)Nc2cccc(NC(=O)Nc3cccc(C(C)O)c3)c2)c1 (configuration not stated),-41.6,-20.0,/,/,-5.8,25.4,/,/
O=C(c1cnccn1)N(Cc1ccco1)C1(C(=O)NC2CCCC2)CCCCC1,-17.3,-16.0,8.3,1.2,-1.3,40.2*,30.6*,15.9
Fc1cccc(NCCc2c[nH]c3ccccc23)n1,-27.8,-1.0,/,/,-1.6,17.9,/,/
Clc1ccc(OCCOCCNCc2ccccc2)cc1Cl,-22.5,23.9,/,/,-0.2,90.1*,18.8,26.8*
Cc1cc(C(=O)N[C@H](c2ccccc2)[C@@]2(C)C[C@@H]2[C@@H](C)C(=O)Nc2ccc3ccccc3c2)no1,-11.4,-29.4,3.1,-1.6,-7.9,29.3*,46.0*,63.6*
N#CCCN1CCN(Cc2cc(-c3ccccc3)ccc2O)CC1,-25.2,15.1,8.6,8.0,9.1,30.7*,2.7,12.0
COc1ccc(C=O)cc1COc1ccc([N+](=O)[O-])c(C)c1,-19.6,3.7,4.1,-0.7,5.5,23.4*,49.3*,44.0*
C[C@@H]1C=C[C@](Cc2ccccc2)(C(=O)NCCc2c[nH]c3ccccc23)N1C(=O)c1ccccc1,-8.8,-37.8,3.5,-2.6,-4.6,41.7*,47.2*,40.2*
Cc1ccc2c(c1)c1c(n2CC(O)CNC2CCCCC2)CCCC1 (configuration not stated),-5.9,28.6,9.6,3.6,-4.1,32.4*,55.9*,53.7*
Cc1ccccc1NC(=O)Cn1nnc(C(=O)NCc2ccco2)c1N,15.8,0.8,6.5,6.4,2.5,7.8,/,/
CSc1ncc(CN2CCCCC2C(=O)Nc2ccc(Oc3ccccc3)nc2)cn1 (configuration not stated),-40.9,-22.0,/,/,3.6,3.9,/,/
Cc1cc(NS(=O)(=O)c2ccc(N3C(=O)C4C5C=CC(C5)C4C3=O)cc2)nc(C)n1 (configuration not stated),2.0,2.2,7.6,1.7,2.9,-7.5,/,/
CCCC(C(=O)NCc1ccco1)N(CC1CCCO1)C(=O)CNS(=O)(=O)c1ccc(F)cc1 (configuration not stated),-7.9,-35.2,/,/,-5.5,1.8,/,/
O=C(CN1CCN(S(=O)(=O)c2ccc(Br)cc2)CC1)Nc1ccc(F)cc1,24.4,-23.1,3.5,0.2,11.3,30.3*,39.3*,26.1*
Cc1ccsc1C1C(C#N)=C(N)Oc2n[nH]c(C)c21 (configuration not stated),-13.3,6.0,-0.4,2.8,2.6,-5.7,/,/
Cc1ccc(OCC(O)Cn2c(=N)n(Cc3ccccc3)c3ccccc32)cc1 (configuration not stated),-14.4,20.9,9.0,2.6,9.3,32.8*,36.9*,61.0*
CCOC(=O)N1CCC(N(C(=O)Nc2cccc(OC)c2)C(C)CC)CC1 (configuration not stated),-16.4,-2.4,-1.1,-3.3,3.1,31.7*,19.5,-12.2
COc1ccccc1C1CC(c2ccc(Cl)cc2)Nc2ncnn21 (configuration not stated),-28.1,-29.2,4.7,-0.3,3.0,/,/,15.2
CCOC(=O)C(C)Sc1ncnc2c1nnn2-c1ccc(F)cc1 (configuration not stated),-23.1,-7.9,-0.6,-3.3,0.3,43.9*,37.5*,44.1*
c1coc(CNc2nc3ccccc3s2)c1,-126.8,-1.8,/,/,-4.9,6.0,/,/
Cc1nn(CC(=O)Nc2ccccc2C(F)(F)F)c(=O)c2cccn12,1.9,-8.3,/,/,-3.6,31.3*,9.2,0.9
CN1/C(=C/C=C(C#N)C#N)C(C)(C)c2ccccc21,1.2,-0.3,0.0,-2.9,-0.8,-1.1,/,/
SMILES,KLF5 inhibitor,FID counter,BaF3 tox,Ba/F3 V617F tox,IEC-6 cytotox,GPR7 antag,GPR7 antag conf,MCHR1 antag
Cc1noc(C)c1CSc1nnc(-c2ccccc2)o1,-1.0,-10.9,5.5,2.7,2.1,23.0*,31.3*,21.6*
COc1cc(NC(=O)CNc2cccc(S(=O)(=O)N3CCCC3)c2)cc(OC)c1,-19.7,-12.2,/,/,1.7,31.0*,4.0,19.0
N#Cc1c(N)n(CCOC(=O)c2cccc([N+](=O)[O-])c2)c2nc3ccccc3nc12,8.8,2.7,4.0,2.0,-7.0,16.5,/,/
CSc1ccccc1C(=O)N(C)C(c1ccccc1)c1ccccc1,-16.6,-35.7,/,/,1.7,22.4*,15.3,61.3*
O=[N+]([O-])c1ccc(Oc2ccc(OCc3ccccc3)cc2)nc1,-33.0,-7.5,/,/,-0.7,61.4*,39.9*,60.9*
CCCn1c(SCC(=O)NCc2ccc(OC)cc2)n[nH]c1=O,5.0,-20.9,1.3,2.5,3.6,-5.5,/,/
COc1cc(CNC(C)C23CC4CC(CC(C4)C2)C3)ccc1OCC(=O)NC(C)(C)C (configuration not stated),-13.3,19.4,/,/,4.3,19.5,/,/
CC(=O)c1ccc(S(=O)(=O)N2CCN(C(=O)CSc3ccc(C)c(C)c3)CC2)cc1,12.0,-45.5,/,/,-5.6,34.8*,20.2,6.7
CCCC1(c2ccccc2)NC(=O)N(CC(=O)c2[nH]c(C)c(C(=O)OCC)c2C)C1=O (configuration not stated),0.7,-22.6,7.4,0.2,-3.4,21.9*,27.4*,45.4*
NC(=O)c1ccccc1NC(=O)CCN1C(=O)c2ccccc2C1=O,-25.9,-1.1,1.2,2.8,3.8,-1.1,/,/
Cc1ccc(S(=O)(=O)/N=C(\N)Nc2nc(C)c3ccc(C)cc3n2)cc1,-20.4,-5.3,7.1,6.1,11.0,11.4,/,/
CCC(C)c1ccc(OCC(=O)Nc2ccc3c(c2)C(=O)NC3=O)cc1 (configuration not stated),-38.8,-15.6,/,/,0.0,30.3*,39.8*,67.0*
Cc1ccc(C)c(OCCn2cc(C(=O)O)c3ccccc32)c1,3.5,-46.3,10.4,3.3,3.7,95.1*,6.2,6.0
COc1ccccc1-c1noc(CCC(=O)NC2CCCC2)n1,-20.3,-9.7,/,/,-2.9,-5.8,/,/
CC(C)C(NC(=O)c1ccc(C(C)(C)C)cc1)C(=O)NCC(c1ccccc1)N(C)C (configuration not stated),-18.7,36.8*,3.2,1.9,-2.8,21.5*,5.3,7.5

# Screening results (PubChem)
